Sampled rows, rich in hits. Any-hit rate of the full collection: about 1.2%.
Six1-Eya2 inh: Six1/Eya2 interaction inhibition; Q15475+O00167; AlphaScreen GST-Six1/His-Eya2 binding, biochemical; hits give low values; activity change, % (test concentration not listed); hit rate 0.56% among 360,000; AID 651725
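AlphaScreen luminescence read after one hour at 37 °C in darkness. Pin-transferred compounds met GST-Six1 and His-Eya2 protein (5X stock 250 nM/500 nM) plus glutathione donor and Ni-chelate acceptor beads (5X, 50 ug/mL).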
CtBP-E1A inh: CtBP/E1A binding inhibition; activity change, % (concentration not given with the values); AlphaScreen GST-E1A/His-CtBP binding, 1536-well; hits give low values; hit rate 0.49% among 340,000; AID 651724
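In 5 uL wells, 23 nL compound meets equimolar GST-E1A and His-CtBP (5X stock 125 nM each) for 2 h, 37 °C. Beads (5X, 50 ug/mL) then 1 h, 37 °C, dark.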
pAkt inh: Akt phosphorylation inhibition. AID 651550. activity change, % for hits at 50 µM. hit rate 0.32% among 360,000. Neuro2A IGF-stimulated pAkt S473 HTRF, 20 min; hits give low values; in the data active = activity change below about -80%; inconclusive = mostly about -51% to -80%
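Neuro2A cells in DMEM with 0.5% FBS, overnight at 37 deg C, given compound at single 50 µM final, then IGF (6 nM final) for 20 min at 37 deg C. Lysed; phospho-Akt Ser473 by HTRF after 24 h, 665/615 ratio.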
CCT modulator: changes cytosolic chaperonin activity. purified chaperonin ATPase assay, HTRF ADP detection, 30 min. activity change, % (no concentration beside the values), hits read low. hit rate 0.3% among 360,000. AID 651819; in the data active = activity change below about -30%
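TRiC at 40 or 20 nM final (batch-dependent) in 30 mM Tris pH 7.4, 100 mM KCl, 5 mM MgCl2, 1 mM DTT, with compound at single 76 uM and 10 uM ATP, 30 min at 37 deg C. ADP detected by HTRF Transcreener, 665/615 ratio.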
An asterisk follows results filed as active; i = inactive; u = inconclusive; x = no result given; ! = a repeat was not active. Rule as the data show it, unless noted: active = activity change below about -65%; inconclusive = mostly about -30% to -63%; inactive = weaker than that. % is scaled to controls: 0 for no effect and ±100 for the full control effect.

SMILES	Six1-Eya2 inh	CtBP-E1A inh	pAkt inh	CCT modulator
Oc1ccc(/C=N/Nc2nn3cnnc3c3ccccc23)cc1	-89*	-90*	i	-1
CCOC(=O)c1ncccc1NC(=O)CC(=O)Nc1cccnc1C(=O)OCC	-95*	x	i	3
COc1ccccc1N=Nc1nc(-c2ccccc2)c(-c2ccccc2)[nH]1	u	13	i	-1
O=C(Nc1ccc(N2CCN(C(=O)c3ccccc3F)CC2)cc1)c1ncn[nH]1	-72*	u	i	2
OC(c1ccc(Cl)c(F)c1)c1ncc(-c2ccccc2F)[nH]1 (stereo not given)	-15	-6	i	0
COc1ccc(C(CNC(=O)c2cccc(S(=O)(=O)Nc3ccccc3OC)c2)N2CCCCC2)cc1 (stereo not given)	-6	6	i	3
COCCN1C(=O)C(=O)/C(=C(/O)c2cccc(S(=O)(=O)N(C)C)c2)C12C(=O)N(C)c1ccccc12 (stereo not given)	5	-2	-108%*	0
O=C(NCC1CC1)c1ccc(-c2cn[nH]c2)c2ccoc12	-12	-27	i	-2
Nc1ccc(Br)c2c1C(=O)c1ccccc1C2=O	u	-75*	i	0
Cc1ccc(COC(=O)c2nn(C)c(=O)c3ccccc23)cc1	4	-9	i	-6
NS(=O)(=O)c1cccc(NC(=O)CSc2n[nH]c(-c3ccccc3Br)n2)c1	1	-6	i	0
CCOC(=O)c1cnn(-c2cc(C)c3ccccc3n2)c1N	7	1	-133%*	2
COc1ccc(C)cc1Nc1c2c(nc3ccccc13)CCC2	-9	-11	i	-34*
COc1cccc2ccc(CC(O)(c3ccccc3)c3ccccc3)nc12	10	-24	i	-52*
COc1ccc(Nc2nc(-c3cccs3)nc3ccccc23)cc1S(=O)(=O)N1CCOCC1	u	-67*	i	0
COc1ccc2[nH]c(=O)c(CN(C(C)=O)c3cc(C)ccc3C)cc2c1	-6	2	i	1
Cc1ccc(/C=N/Nc2ncc(Cl)cc2Cl)s1	-8	3	x	3
Cc1ccc(S(=O)(=O)N2CCOCC2)cc1C(=O)Nc1nc(-c2ccccn2)cs1	-85*	3	i	0
COc1ccc(O)c(/C=N/Nc2nc3ccccc3[nH]2)c1	0	5	i	0
CCOc1cc(/C=N/Nc2nncc(-c3ccccc3)n2)ccc1O	-20	-25	i	-7
O=[N+]([O-])c1ncccc1OCc1ccc(Cl)c(Cl)c1	-10	-1	i	-1
COc1ccccc1-c1cnc(C(O)c2ccc(SC)cc2)[nH]1 (stereo not given)	-13	-13	i	-1
CCC(=O)NC(c1cccs1)c1ccc2cccnc2c1O (stereo not given)	-93*	x	i	-1
Cc1nn(-c2ccccc2)c2[nH]c(=O)c(CNc3ccc(N4CCOCC4)cc3)cc12	-70*	-69*	i	1
CCn1c(CSc2nc3ccccc3s2)nnc1SCC(N)=O	0	0	i	-1
SMILES	Six1-Eya2 inh	CtBP-E1A inh	pAkt inh	CCT modulator
Cc1cc(C)cc(OCC(=O)NNC(=O)c2ccccn2)c1	-68*	x	i	2
O=c1c2oc3nc4c(cc3c2ncn1CCCc1ccccc1)CCCC4	-17	4	i	-32*
CCC(=Nc1ccc(Cc2ccncc2)cc1)c1c(O)n(C)c(=O)n(C)c1=O	9	-2	-121%*!	0
O=C(O)Cc1csc2ccccc12	1	6	-126%*	2
N/C(=N\OC(=O)c1cnn(-c2ccccc2)c1C(F)(F)F)c1ccc(C(F)(F)F)cc1	-1	-14	i	-4
CC(=O)c1ccccc1C(=O)N1CCC(n2nccc2NC(=O)C2CC2)CC1	-1	12	i	-1
c1ccc(Nc2nnc(SCc3cccc4ccccc34)s2)cc1	2	3	-114%*	-1
CN(C)c1ccc(C(=O)N2CCNC(=O)C2CC(=O)Nc2ccc(F)cc2)cc1 (stereo not given)	-2	27	i	2
Cc1ccccc1NC(=O)N(O)C1(C#N)CCCCC1	6	8	i	-2
O=C(O)c1ccccc1-c1ccccc1C(=O)Nc1ccc2c(c1)[nH]c(=O)c1ccccc12	-72*	-1	i	-1
Cc1ccc(C2=Nc3ccccc3N=C(c3ccco3)C2)c(O)c1	2	0	-125%*	-2
CN1C(=O)c2cccc3c(S(=O)(=O)Nc4ccc(O)c(C(=O)O)c4)ccc1c23	-72*	u	i	-2
C=CCSc1nnc(-c2cc3c(-c4ccccc4)nn(C)c3s2)n1C	-75*	-76*	i	-2
COc1ccc(NC(=O)N[C@@H](CCSC)C(=O)O)cc1Cl	6	6	-115%*	-2
Cc1ccc2nc(NC(=O)C3CCCN3C(=O)OC(C)(C)C)sc2c1 (stereo not given)	-5	2	i	0
Cc1cc(C)n(C(N)=NC(=O)c2ccccc2)n1	3	2	i	0
O=C(c1ccc(CS(=O)c2ccccc2Cl)o1)N1CCN(c2ccccn2)CC1 (stereo not given)	-2	x	x	-1
Cc1cc(C)n(S(=O)(=O)c2cc(Cl)ccc2Cl)n1	10	12	-121%*	0
Nc1nc2ccc([N+](=O)[O-])c(N)c2s1	u	-72*	i	-3
Cc1noc(C)c1NC(=O)N(C)C[C@H]1Oc2ccc(NC(=O)Nc3ccc4c(c3)OCO4)cc2C(=O)N([C@H](C)CO)C[C@@H]1C	-4	65	i	-2
CCOC(=O)CSc1nc(C)cc(C)c1C(N)=O	1	8	i	1
O=C(COC(=O)c1cccc(OC(F)F)c1)NC(=O)NC1CCCCC1	-1	8	i	0
c1ccc(-c2nn3c(C4CCCCC4)nnc3s2)cc1	-3	1	-114%*	-1
Cc1cccc(NC(=O)/C(=C\c2ccco2)NC(=O)c2cccs2)c1	-6	1	-110%*	1
COc1ccc2c(c1)c1ccc3c(c1n2C)C(=O)C=CC3=O	-69*	x	i	-2
SMILES	Six1-Eya2 inh	CtBP-E1A inh	pAkt inh	CCT modulator
CC(C)Oc1ccc(C(=O)NCc2cccnc2)cc1	6	-7	-119%*	-2
COc1ccc(CC(=O)Nc2nnc(SCc3ccccc3)s2)cc1S(=O)(=O)N1CCOCC1	-10	1	-110%*	-3
Cc1ccc2cccc(SCC(=O)NCc3ccco3)c2n1	1	5	i	-5
C=CCSc1ncc(CO)n1Cc1ccccc1	-3	2	i	0
O=c1[nH]c(-c2ccccn2)nc(C(F)(F)F)c1Br	-76*	-83*	i	-2
CCCNC(=O)Nc1nc(C(N)c2ccc(OC)cc2)cs1 (stereo not given)	-65*	u	i	-1

Source: PubChem (National Center for Advancing Translational Sciences (NCATS))
